Laboratory results: PubChem BioAssay AID1159537 (DiRusso Lab, Biochemistry Department, University of Nebraska, 2015)
The whole screen tested about 44,000 compounds, of which about 370 (0.84%) were called active. This is one part of a sample in which actives are shown more often than they occur. No rule for the calls is given here.

Test: inducers of TAG accumulation in Chlamydomonas, primary screen, qHTS, Chlamydomonas reinhardtii (AID 1159537);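 also: hits raise Nile Red signal meaning more stored TAG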
Conditions: Nile Red fluorescence, 72 h

SMILES | outcome
Cc1ccc(C)c(N2CCN(Cc3ccc([N+](=O)[O-])cc3)CC2)c1 | active
CCC1(c2ccccc2)C(=O)NC(=O)N(C)C1=O (stereo not given) | inactive
O=[N+]([O-])c1ccc(CN2CCN(c3cccc(Cl)c3)CC2)cc1 | inactive
CCN(CC)CCNc1ccc([N+](=O)[O-])c2cccnc12 | inactive [screened at 10 µM (by protocol)]
CCN1CCN(CC2=CC[C@H]3C[C@@H]2C3(C)C)CC1 | inactive [screened at 10 µM (by protocol)]
COc1ccccc1N1CCN(Cc2cccc([N+](=O)[O-])c2)CC1 | inactive
O=c1cccc2n1CC1CC2CN(c2nc(N3CCOCC3)nc(N3CCOCC3)n2)C1 (stereo not given) | inactive
N#CC(/C=C/c1ccccc1)N1CCOCC1 (stereo not given) | inactive
CN1CCN(Cc2cc(Br)cs2)CC1 | inactive [screened at 10 µM (by protocol)]
CCN(CC)CC#CCOc1ccccc1 | active [screened at 10 µM (by protocol)]
Cc1cccc(OCC(=O)N2CCN(Cc3ccccc3)CC2)c1C | inactive [screened at 10 µM (by protocol)]
CN1CCCN(CC2=CC[C@H]3C[C@@H]2C3(C)C)CC1 | active [screened at 10 µM (by protocol)]
Fc1cccc(Cl)c1CN1CCN(c2ccccc2)CC1 | inactive
Nc1ccc(-c2ccc(N)c(N)c2)cc1N | inactive [screened at 10 µM (by protocol)]
O=C(Nc1cccc(OC(=O)N2CCCCC2)c1)N1CCOCC1 | inactive
